Experimental data reported in the OligoGym collection.
Note: reference of the scale not given here.

Each sequence was assayed against TIMM44 (assay: pooled miR-30 sensor sort-seq; sequence = guide strand). Details: shRNA.
With ATCACTTTTACTGACTTCGTGA the sensor-assay potency score (higher = more potent) was 0.235.
Work on TTTACTGACTTCGTGAAGGCTC yielded a sensor-assay potency score (higher = more potent) of 0.133.
TTCCGTAGCACCTCGCTCGTCC was tested, and the sensor-assay potency score (higher = more potent) was 1.18.
TTCTCTTCCGGAGTCGCTGGGG was tested, and the sensor-assay potency score (higher = more potent) was -0.531.
In the case of TTCTTGTTTGACATTATCTAGC, the sensor-assay potency score (higher = more potent) is reported as -0.514.

What follows are sequences tested against TIMM50 in the same assay as above. Details: shRNA.
TTGCTTCTGACTAGTCTCCTGG gave a sensor-assay potency score (higher = more potent) of -0.18.
TTTGCTTCTGACTAGTCTCCTG showed a sensor-assay potency score (higher = more potent) of -0.00854.
Work on TGATCATCTGTCTATAATCTTT yielded a sensor-assay potency score (higher = more potent) of -1.49.
TGAAATATCCTTTACATGGTGT showed a sensor-assay potency score (higher = more potent) of 0.0469.
For TTCTGCTTGTTGGACTTGGAGA, the sensor-assay potency score (higher = more potent) was -1.03.
TATCAATGAGTGGAAACGCAGT showed a sensor-assay potency score (higher = more potent) of -1.04.
TACATGGTGTCCATCCATGTAT gave a sensor-assay potency score (higher = more potent) of -1.
TTGAAATATTTGTATGTCCGGC was tested, and the sensor-assay potency score (higher = more potent) was -0.0672.
TGTCCATCCATGTATCTTGTGG showed a sensor-assay potency score (higher = more potent) of -0.521.
TAGACGACGCTCACAGTCCCAC showed a sensor-assay potency score (higher = more potent) of -0.936.
Sequence ATTCAGACATGAAATATCCTTT has a sensor-assay potency score (higher = more potent) of 0.389.

The sequences below were run against TJP3 in the same assay as above. Details: shRNA.
In the case of ATAGGTTCGCATGCTGTCCTGT, the sensor-assay potency score (higher = more potent) is reported as -0.0267.
Work on TCGTAGTCGCTGTTAACGCGGC yielded a sensor-assay potency score (higher = more potent) of -0.824.
TTCATCTGCACGTCCTGCCGTG was tested, and the sensor-assay potency score (higher = more potent) was -0.0273.
Sequence TACCACGTCAGATACAACCATG has a sensor-assay potency score (higher = more potent) of -1.34.
TACAACCATGGATCCACCGGGC showed a sensor-assay potency score (higher = more potent) of -0.563.
In the case of TAGAATGAGATCTCCTTCCTGC, the sensor-assay potency score (higher = more potent) is reported as 0.597.
TTCTGGAATCTACTGAACTTTC gave a sensor-assay potency score (higher = more potent) of -1.4.
For TCTAGTTTGATGATCTTGGAGG, the sensor-assay potency score (higher = more potent) was -0.916.
ATCGTCTTCATCCGAGTCCTGG showed a sensor-assay potency score (higher = more potent) of -0.452.
TTCAGTGACAGGTTCTGGCTAG gave a sensor-assay potency score (higher = more potent) of 0.155.
TTGAGCTCCTGGTACCAGGTGT showed a sensor-assay potency score (higher = more potent) of 0.444.
TTGACGCCAAACTCTTCGCTGT gave a sensor-assay potency score (higher = more potent) of -0.592.

The sequences below were run against TKT in the same assay as above. Details: shRNA.
TTGATGTGGGGACTGACCGAAA gave a sensor-assay potency score (higher = more potent) of -0.805.
TCCTTTTTGAAGATCTCCGAGA showed a sensor-assay potency score (higher = more potent) of -0.964.
For TTCTGGTAGATGTCCATCTGGT, the sensor-assay potency score (higher = more potent) was -0.51.
TTGTCCAGCTTATAGATGCTGG gave a sensor-assay potency score (higher = more potent) of -1.07.
TTGCTCTTCAGGACCACCTTGG showed a sensor-assay potency score (higher = more potent) of -0.197.
With TAAAAGACAGTTGATGTGGGGA the sensor-assay potency score (higher = more potent) was 0.52.
TTTTTGCTCTGGATCTGGCTGT showed a sensor-assay potency score (higher = more potent) of 0.312.
In the case of TTGTCGAAGTATTTGCCGGTGT, the sensor-assay potency score (higher = more potent) is reported as -0.129.
Work on TTGAAGATCTCCGAGAAGGTGG yielded a sensor-assay potency score (higher = more potent) of 0.421.
Work on TTTCTTTCTTCAGCAGTTCGGC yielded a sensor-assay potency score (higher = more potent) of -0.762.
In the case of TAGATGATGGCATTTTCTGGGC, the sensor-assay potency score (higher = more potent) is reported as -0.904.
TTGTCCCCAACTTTGTAGCTGG was tested, and the sensor-assay potency score (higher = more potent) was -0.755.
